Consider 26 compounds from PubChem BioAssay.

Test [1] is described as follows: viability loss in pontine glioma line – cell-based, SU-DIPG-XXV, MIPE5.0, CellTiter-Glo, qHTS, dose response (AID 1347065).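 Further: cells exposed to compound for 48 hours before ATP readout.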 Particulars: CellTiter-Glo ATP luminescence. On the technique in general: ATP-based viability assays read luminescence as a measure of living cells.
Test [2] is described as follows: growth inhibition of DIPG cells – cell-based, MIPE5.0 library, qHTS (AID 1347068; cut-off not given, nearly all actives have IC50 up to about 30 µM;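 on IC50: cells exposed to compound for 48 hours before viability readout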). The note with it: SU-DIPG-XXV viability. For orientation: Quantitative high-throughput screening tests each substance at several concentrations.
Test [3] is described as follows: JHH-DIPG-1 glioma cell viability, MIPE5.0 library, CellTiter-Glo luminescence, qHTS (AID 1347067).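 Further: cells exposed to compound for 48 hours before readout.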 Particulars: JHH-DIPG-1 glioma viability, CellTiter-Glo ATP luminescence.
A short description of test [4]: viability loss with induced miR-34 in A549 – imaging, A549 dox-inducible miR-34, nuclei and caspase counts, primary screen (AID 1347080;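 active means compounds whose cell count with miR-34 switched on is under 0.7 times the count with it off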). Particulars: A549 miR-34 inducible, Hoechst nuclei count, 48 h.
A short description of test [5]: compounds altering HSF1 focus formation in cells – imaging, Selleck Cancer Library (AID 1347162; in the data active means plate-normalised HSF1 focus index below about 0.46). Particulars: human cells, HSF1 nuclear foci imaging, at 10 µM; SSMD: measured here: HSF1 foci SSMD mean; cell count: measured here: cell number; plate-normalised HSF1 focus index: stronger effect = lower value.
Test [6] can be described thus: MELAS cybrid and Rieske KO viability enhancers – cell-based, MELAS cybrids, Rieske KO mouse fibroblasts, CellTiter-Glo, primary screen (AID 1508586;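 active means mean z-score across replicates of 1.96 or higher in either the MELAS or the Rieske mutant cell line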;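 further: z relative to plate mean and SD of compound and empty wells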). The note with it: low glucose.
Test [7] in a line: drug combination growth inhibition, ovarian cancer – cell-based, oncology-focused library, rucaparib conditional, profiling panel (AID 1508598;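 active means normalized viability below 100% at a tested concentration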). Particulars: patient-derived ovarian cancer cells, CellTiter-Glo viability, 144 h, stronger effect = lower value.
Test [8] in a line: growth inhibition of DIPG cells – cell-based, MIPE4.0 library, CellTiter-Glo luminescence, qHTS (AID 1347066; cut-off not given, nearly all actives have AC50 up to about 30 µM;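 further: cells exposed to compound for 48 hours before readout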). Particulars: SU-DIPG-VI viability, CellTiter-Glo ATP luminescence.
Test [9] deals with NAD(+) hydrolase SARM1 (Homo sapiens) (UniProt Q6SZW1). Put plainly: blocking NAD cleavage by SARM1 SAM-TIR – cell lysate, NAD-Glo luminescence (AID 1508614;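 active means compound whose remaining NAD level is above about 45 nM, limit read from the data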). The note with it: SAM-TIR HEK293T lysate NADase, at 1 µM, stronger effect = higher value.
NAD(+) hydrolase SARM1 (Homo sapiens), sequence (Q6SZW1 whole entry, looked up): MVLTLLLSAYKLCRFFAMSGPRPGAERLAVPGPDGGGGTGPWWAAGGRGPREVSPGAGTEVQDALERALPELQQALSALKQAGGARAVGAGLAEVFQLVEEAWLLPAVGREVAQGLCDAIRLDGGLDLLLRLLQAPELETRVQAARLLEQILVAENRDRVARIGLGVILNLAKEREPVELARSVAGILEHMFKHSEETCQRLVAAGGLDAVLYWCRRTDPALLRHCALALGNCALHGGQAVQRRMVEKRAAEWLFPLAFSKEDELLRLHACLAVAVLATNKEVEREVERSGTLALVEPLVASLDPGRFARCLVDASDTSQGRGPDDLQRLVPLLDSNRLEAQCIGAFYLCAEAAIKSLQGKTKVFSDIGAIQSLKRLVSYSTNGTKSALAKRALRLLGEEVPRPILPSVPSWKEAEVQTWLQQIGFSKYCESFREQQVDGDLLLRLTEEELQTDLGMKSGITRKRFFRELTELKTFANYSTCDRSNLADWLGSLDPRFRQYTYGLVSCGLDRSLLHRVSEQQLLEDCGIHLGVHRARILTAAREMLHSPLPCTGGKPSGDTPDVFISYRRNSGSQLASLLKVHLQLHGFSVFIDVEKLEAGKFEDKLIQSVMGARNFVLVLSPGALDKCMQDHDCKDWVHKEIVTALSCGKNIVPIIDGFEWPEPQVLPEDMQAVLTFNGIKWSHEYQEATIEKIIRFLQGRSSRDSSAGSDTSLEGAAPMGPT

Results filed as inconclusive are left out. The source made the active and inactive calls. Unless noted, cut-off not given; nearly all actives show AC50 up to about 26 µM.

What is called AC50 is the concentration at which the activity in the assay is half-maximal. For the compound `CN1CCN(CCCNc2ncc(Cl)c(-c3cc4c(C(=O)NC5CC5)cccc4s3)n2)CC1`, the concentration at half-maximal activity (AC50) in test [1] was 23.5 µM (active). Further, the outcome in [2] was inactive.
Consider `CN1CC[C@@H](c2c(O)cc(O)c3c(=O)cc(-c4ccc(C(F)(F)F)cc4Cl)oc23)[C@@H]1CO`, for which the AC50 in test [1] was 23.5 µM (active). In addition, the call in test [3] was inactive.
`CCOCOC[C@H](C[C@H](C)C(=O)NO)NC(=O)c1ccc(Oc2ccccc2)cc1`: the outcome in [1], in [3] and in [2] was inactive.
With `Cc1ccc(-c2ccc(C)cn2)nc1`, the outcome in [1], in test [3] and in [2] was inactive.
On to `O=c1oc2c(C3OCCCO3)c(O)ccc2c2c1CNCC2`, for which the compound was called inactive in test [1], in test [3] and in test [2].
Turning to `CC(C)[C@@H](CS(=O)(=O)C(C)C)N1C(=O)[C@@](C)(CC(=O)O)C[C@H](c2cccc(Cl)c2)[C@H]1c1ccc(Cl)cc1`, the half-maximal activity concentration (AC50) is 18.6 µM (active) in [1] and 23.5 µM (active) in [3].
For `CCc1cc2c(cc1N1CCC(N3CCOCC3)CC1)C(C)(C)c1[nH]c3cc(C#N)ccc3c1C2=O`, the AC50 in test [1] is 2.04 µM (active). In addition, the result in [2] was inactive.
For `Cc1nc(C)c(CN2CCN(C(c3ccc(F)cc3)c3ccc(F)cc3)CC2)nc1C`, the AC50 in [1] is 23.5 µM (active). The compound was called inactive in test [3] and in [2].
Take `O=C1CSC(=O)N1C(CCc1ccncc1)COc1ccc(-c2cccc([N+](=O)[O-])c2)cc1` (configuration not stated): the AC50 in test [1] and in test [3] was 18.6 µM (active) throughout.
For `O=c1c(-n2ccnn2)c[nH]n1-c1cc(N2CCOCC2)ncn1`, the half-maximal activity concentration (AC50) in [1] is 20.9 µM (active). In test [3], the result was inactive.
With `C[C@@H]1CC2C3C[C@H](F)C4=CC(=O)C=C[C@]4(C)[C@@]3(F)[C@@H](O)C[C@]2(C)[C@@]1(OC(=O)c1ccco1)C(=O)SCF` (some centres not stated), in test [1], the half-maximal activity concentration (AC50) is 20.9 µM (active). Also, the compound was called inactive in test [2].
For orientation: IC50 means the point on the concentration scale where inhibition reaches its midpoint. As to `c1ccc(-c2ccc(CNc3nc(-c4ccccn4)nnc3-c3ccccc3)cc2)cc1`, the concentration at half-maximal activity (AC50) is 3.32 µM (active) in test [1] and 10.5 µM (active) in test [3]. The 50% inhibitory concentration (IC50) in test [2] is 2.95 µM (active).
For `Cn1cc(-c2cc(Oc3cc(F)c(NC(=O)C4(C(=O)Nc5ccccc5)CC4)cc3F)ccn2)cn1`, the concentration at half-maximal activity (AC50) was 16.6 µM (active) in [1] and 18.6 µM (active) in test [3].
Take `Cc1ccc(NC(=O)c2ccc(CN3CCNCC3)cc2)cc1Nc1nccc(-c2cccnc2)n1`: the AC50 in test [1] was 23.5 µM (active). Also, the outcome in test [3] and in test [2] was inactive.
In the case of `O=C(NCCCNC(=O)c1ccc[nH]c1=O)c1cc(-c2ccccc2)on1`, the compound was called inactive in test [1] and in [2]. Moreover, the concentration at half-maximal activity (AC50) in test [3] is 14.8 µM (active).
Take `CCC(CC)C(c1ccc(Nc2nc3ccccc3s2)cc1)n1cncn1` (configuration not stated): in test [1], the concentration at half-maximal activity (AC50) was 18.6 µM (active). Moreover, the half-inhibitory concentration (IC50) in [2] is 20.9 µM (active).
Usually viability stands for a read-out of living cells in per cent, often relative to untreated cells. On to `O=C(Nc1ccc(OC(F)(F)F)cc1)c1sccc1NCc1ccnc2ccccc12`, for which the concentration at half-maximal activity (AC50) in test [1] is 16.6 µM (active); in test [3] it was 5.9 µM (active). Moreover, the result in test [2] was inactive. The fold change in test [4] (stronger effect = lower value, cell number ratio, induced over uninduced) is 0.889 (inactive); in [4] (measured here: relative caspase fold change +Dox/-Dox), 1.05. Also, the cell count in test [4] (measured here: total cells with miR-34 induction, stronger effect = lower value) turned out to be 4270; in test [4] (measured here: total cells without miR-34 induction) it was 4800; in [5], 7420. This compound also displayed an SSMD in test [5] of 2.93. Moreover, in [5], the plate-normalised HSF1 focus index was 1.18 (inactive). The z-score was -0.433 (inactive) in [6] (MELAS cybrid survival, CellTiter-Glo 48 h, stronger effect = higher value) and 0.766 in test [6] (Rieske KO mouse fibroblast survival, CellTiter-Glo 72 h). Moreover, the viability was 104% (inactive) in test [7] (at 0.000305 µM, OCI-C5x cells, with rucaparib 10 µM, 100% = cells with rucaparib alone); 102% (inactive) in test [7] (at 0.000305 µM, OCI-C5x cells, without rucaparib); 79.8% (active) in test [7] (at 0.000305 µM, OCI-P5x cells, with rucaparib 20 µM, 100% = cells with rucaparib alone); 88.5% (active) in test [7] (at 0.000305 µM, OCI-P5x cells, without rucaparib); 108% (inactive) in [7] (at 0.00122 µM, OCI-C5x cells, with rucaparib 10 µM, 100% = cells with rucaparib alone); 110% (inactive) in test [7] (at 0.00122 µM, OCI-C5x cells, without rucaparib). For the same compound, the viability in [7] (at 0.00122 µM, OCI-P5x cells, with rucaparib 20 µM, 100% = cells with rucaparib alone) was 76.7% (active); in [7] (at 0.00122 µM, OCI-P5x cells, without rucaparib), 81.1% (active); in [7] (at 0.00488 µM, OCI-C5x cells, with rucaparib 10 µM, 100% = cells with rucaparib alone), 98.6% (active); in test [7] (at 0.00488 µM, OCI-C5x cells, without rucaparib), 105% (inactive); in test [7] (at 0.00488 µM, OCI-P5x cells, with rucaparib 20 µM, 100% = cells with rucaparib alone), 79.8% (active); in test [7] (at 0.00488 µM, OCI-P5x cells, without rucaparib), 79.7% (active). Besides, the viability is 108% (inactive) in test [7] (at 0.0195 µM, OCI-C5x cells, with rucaparib 10 µM, 100% = cells with rucaparib alone); 113% (inactive) in test [7] (at 0.0195 µM, OCI-C5x cells, without rucaparib); 81% (active) in test [7] (at 0.0195 µM, OCI-P5x cells, with rucaparib 20 µM, 100% = cells with rucaparib alone); 79% (active) in test [7] (at 0.0195 µM, OCI-P5x cells, without rucaparib); 108% (inactive) in [7] (at 0.0781 µM, OCI-C5x cells, with rucaparib 10 µM, 100% = cells with rucaparib alone); 113% (inactive) in [7] (at 0.0781 µM, OCI-C5x cells, without rucaparib). For the same compound, the viability is 111% (inactive) in [7] (at 0.0781 µM, OCI-P5x cells, with rucaparib 20 µM, 100% = cells with rucaparib alone); 108% (inactive) in test [7] (at 0.0781 µM, OCI-P5x cells, without rucaparib); 98.2% (active) in test [7] (at 0.313 µM, OCI-C5x cells, with rucaparib 10 µM, 100% = cells with rucaparib alone); 110% (inactive) in test [7] (at 0.313 µM, OCI-C5x cells, without rucaparib); 107% (inactive) in [7] (at 0.313 µM, OCI-P5x cells, with rucaparib 20 µM, 100% = cells with rucaparib alone); 110% (inactive) in [7] (at 0.313 µM, OCI-P5x cells, without rucaparib). Also, the viability in [7] (at 1.25 µM, OCI-C5x cells, with rucaparib 10 µM, 100% = cells with rucaparib alone) was 94.5% (active); in test [7] (at 1.25 µM, OCI-C5x cells, without rucaparib), 107% (inactive); in [7] (at 1.25 µM, OCI-P5x cells, with rucaparib 20 µM, 100% = cells with rucaparib alone) it was 103% (inactive); in [7] (at 1.25 µM, OCI-P5x cells, without rucaparib), 112% (inactive); in test [7] (at 5 µM, OCI-C5x cells, with rucaparib 10 µM, 100% = cells with rucaparib alone), 89.4% (active); in [7] (at 5 µM, OCI-C5x cells, without rucaparib), 117% (inactive). In addition, the viability in [7] (at 5 µM, OCI-P5x cells, with rucaparib 20 µM, 100% = cells with rucaparib alone) was 77.3% (active); in [7] (at 5 µM, OCI-P5x cells, without rucaparib) it was 54.8% (active).
As for `Cc1cccc(-c2[nH]c(CNc3ccccc3F)nc2-c2ccc3ncnn3c2)n1`, the result in test [1] and in [2] was inactive.
As to `C[C@H]1CC2[C@@H]3CCC4=CC(=O)C=C[C@]4(C)[C@@]3(F)[C@@H](O)C[C@]2(C)[C@@]1(O)C(=O)CO` (some centres not stated), the compound was classed as inactive in [3] and in test [2].
Regarding `CC(C)OC(=O)CCC/C=C\C[C@@H]1[C@@H](/C=C/[C@@H](O)COc2cccc(C(F)(F)F)c2)[C@H](O)C[C@@H]1O`, the AC50 in test [8] is 23.5 µM (active). The remaining NAD in [9] was 10 nM (inactive).
For `O=C(Nc1cccc(Br)c1)c1cccc(S(=O)(=O)N2CCCCCC2)c1`, the call in test [8] was inactive.
For `FC(F)(F)c1ccc(Nc2nc3ccc(Oc4ccnc(-c5ncc(C(F)(F)F)[nH]5)c4)cc3[nH]2)cc1`, the AC50 in [8] is 20.9 µM (active).
In the case of `O=C(O)C[C@H]1CCc2c1[nH]c1ccc(OCc3ccc(C4CCCC4)c(C(F)(F)F)c3)cc21`, the call in test [2] was inactive.
Regarding `N#CN1CCC[C@@H](n2nc(-c3ccc(Oc4ccc(F)cc4F)cc3)c(C(N)=O)c2N)C1`, the outcome in [3] and in test [2] was inactive.
In the case of `C#CCC(Cc1cnc2nc(N)nc(N)c2n1)c1ccc(C(=O)N[C@@H](CCC(=O)O)C(=O)O)cc1` (some centres not stated), the outcome in test [3] was inactive.
Regarding `COc1cc2nccc(Oc3ccc(NC(=O)c4cn(C(C)C)c(=O)n(-c5ccc(F)cc5)c4=O)cc3F)c2cc1OC`, the call in test [3] and in test [2] was inactive.
